Measurements as given in the supplement of paper PMC10849652.
The full data set covers some 8,800 targets. This sample favours those with a hit. About 0.5% of all pairs of compound and target were hits.

What was measured:
Experiment in all cases: log2 fold change, soluble protein after heating vs DMSO (PISA); higher = thermal stabilisation; K562 lysate, 10 uM; active = over 0.2 and 3.5 SD of the protein, either way, in both replicates (recomputed)
erlotinib = compound: C#Cc1cccc(Nc2ncnc3cc(OCCOC)c(OCCOC)cc23)c1 [erlotinib]
Method in brief: (§1)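 The values are log-two fold changes in thermal stability compared with solvent controls and come from duplicates. They were obtained by TMTpro 16plex LC-MS/MS, with channel sums equalised, on the supernatant after 21,000xg for 90 min. That supernatant came from crude K562 extract at 1 mg/mL protein treated with 10 μM compound for 30 min, heated for 3 min across 48°C-58°C, pooled and brought to 0.5% NP-40 at 4°C.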

[1] = compound: C/C(=N\NC(=O)C1=CC(=CC=C1)S(=O)(=O)N2CCOCC2)/C3=C(C=CC(=C3)Cl)O
Method in brief: as §1

[2] = compound: C1=CC(=CC=C1C2=NC3=C(N2)C=C(C=C3)C(=O)N)OC4=CC=C(C=C4)Cl
Method in brief: as §1

[3] = compound: C1=CC2=C(C=CC(=C2)/C=C\3/C(=O)NC(=NCC4=CC=CS4)S3)N=C1
Method in brief: as §1

[4] = compound: C1=CC2=NC=CN=C2C=C1/C=C/3\C(=O)NC(=O)S3
Method in brief: as §1

[5] = compound: C1=CC=C(C=C1)C2=NC(=C(N2)C3=CC=NC=C3)C4=CC(=C(C=C4)Cl)O
Method in brief: as §1

[6] = compound: C1=CC=C2C(=C1)C3=NNC4=CC=CC(=C43)C2=O
Method in brief: as §1

[7] = compound: C1CCN(C1)C(=O)NC2=CC=CC(=C2)NC3=NC=C(C(=N3)NCCC4=CN=CN4)Br
Method in brief: as §1

[8] = compound: C1CN(CCC1(CC2=CC=C(C=C2)Cl)N)C3=NC=NC4=C3C=CN4
Method in brief: as §1

IRAK-1-4 Inhibitor I = compound: C1COCCN1CCN2C3=CC=CC=C3N=C2NC(=O)C4=CC(=CC=C4)[N+](=O)[O-] [IRAK-1-4 Inhibitor I]
Method in brief: as §1

ibrutinib = compound: C=CC(=O)N1CCC[C@@H](n2nc(-c3ccc(Oc4ccccc4)cc3)c3c(N)ncnc32)C1 [ibrutinib]
Method in brief: as §1

[9] = compound: CC(=O)c1cnc2ccc(-c3cc(Cl)c(O)c(Cl)c3)nc2c1N[C@H]1CC[C@H](CN(C)C)CC1
Method in brief: as §1

ralimetinib = compound: CC(C)(C)Cn1c(N)nc2ccc(-c3[nH]c(C(C)(C)C)nc3-c3ccc(F)cc3)nc21 [ralimetinib]
Method in brief: as §1

[10] = compound: CC(C)(O)CC(=O)NCCn1ccc2ncnc(Nc3ccc(Oc4cccc(C(F)(F)F)c4)c(Cl)c3)c21
Method in brief: as §1

[11] = compound: CC(C)C1=C2N=C(C=C(N2N=C1)NCC3=CC=CC=C3)NCCCCCCN
Method in brief: as §1

[12] = compound: CC1=C(C(CC(=O)N1)C2=CC=C(C=C2)C(F)(F)F)C(=O)NC3=C(C=C4C(=C3)C=NN4)F
Method in brief: as §1

[13] = compound: CC1=C(C2=C(C=C1)C(=O)C3=CC=CC=C3N2CCCN)C
Method in brief: as §1

[14] = compound: CC1=C(C=C(C=C1)NC(=O)C2=CC(=CC=C2)C(C)(C)C#N)NC3=CC4=C(C=C3)N=CN(C4=O)C
Method in brief: as §1

[15] = compound: CC1=C(C=C(C=C1)NC(=O)C2=CC(=CC=C2)N(C)C)NC(=O)C3=CC=C(C=C3)O
Method in brief: as §1

[16] = compound: CC1=CC=C(C=C1)SC2=C3C=C(SC3=CN=C2)C(=O)N
Method in brief: as §1

Measured: log2 fold change

RARS (UniProt P54136)
inactive: erlotinib 0.037 | [1] 0.029 | [2] -0.023 | [3] 0.023 | [4] 0.043 | [5] 0.029 | [6] -0.025 | [7] -0.005 | [8] 0.005 | IRAK-1-4 Inhibitor I 0.008 | ibrutinib -0.001 | [9] -0.003 | ralimetinib 0.062 | [10] 0.048 | [11] 0.033 | [12] -0.019 | [13] 0.015 | [14] -0.003 | [15] 0.06 | [16] 0.033

RPLP0P6 (UniProt Q8NHW5)
inactive: erlotinib -0.003 | [1] -0.069 | [2] -0.034 | [3] 0.026 | [4] -0.05 | [5] 0.009 | [6] 0.03 | [7] 0.024 | [8] 0.004 | IRAK-1-4 Inhibitor I 0.008 | ibrutinib 0.064 | [9] -0.005 | ralimetinib -0.01 | [10] -0.02 | [11] -0.009 | [12] -0.052 | [13] -0.028 | [14] 0.015 | [15] 0.01 | [16] -0.017

RPS18 (UniProt P62269)
inactive: erlotinib -0.021 | [1] -0.088 | [2] -0.007 | [3] -0.006 | [4] -0.004 | [5] -0.012 | [6] -0.007 | [7] 0.005 | [8] 0.004 | IRAK-1-4 Inhibitor I 0.047 | ibrutinib -0.016 | [9] 0.01 | ralimetinib -0.006 | [10] -0.02 | [11] 0.008 | [12] -0.037 | [13] -0.1 | [14] 0 | [15] -0.006 | [16] -0.012

RBM8A (UniProt Q9Y5S9)
inactive: erlotinib -0.061 | [1] 0.035 | [2] -0.002 | [3] 0.069 | [4] -0.042 | [5] 0.029 | [6] 0.093 | [7] 0.086 | [8] -0.076 | IRAK-1-4 Inhibitor I -0.059 | ibrutinib -0.001 | [9] -0.016 | ralimetinib -0.011 | [10] 0.057 | [11] -0.038 | [12] -0.004 | [13] 0.066 | [14] -0.101 | [15] 0.035 | [16] 0.027

RCC1 isoform 2 (UniProt P18754)
Sequence of UniProt P18754 (P18754 whole entry, looked up): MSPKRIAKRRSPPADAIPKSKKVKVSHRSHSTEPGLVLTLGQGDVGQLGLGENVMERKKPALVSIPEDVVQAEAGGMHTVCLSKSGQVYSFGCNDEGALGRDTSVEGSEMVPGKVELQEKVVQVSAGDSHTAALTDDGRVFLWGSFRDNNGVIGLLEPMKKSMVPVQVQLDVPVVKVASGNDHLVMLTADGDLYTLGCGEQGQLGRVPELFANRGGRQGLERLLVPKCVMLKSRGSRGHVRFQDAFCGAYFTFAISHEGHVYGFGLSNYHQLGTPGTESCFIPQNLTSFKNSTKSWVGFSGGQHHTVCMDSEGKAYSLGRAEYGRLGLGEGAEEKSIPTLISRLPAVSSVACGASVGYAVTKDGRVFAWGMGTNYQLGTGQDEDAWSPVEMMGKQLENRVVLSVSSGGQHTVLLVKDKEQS
inactive: erlotinib 0.016 | [1] 0.005 | [2] -0.033 | [3] 0 | [4] 0.017 | [5] 0.007 | [6] -0.024 | [7] -0.008 | [8] -0.043 | IRAK-1-4 Inhibitor I -0.022 | ibrutinib -0.008 | [9] 0.012 | ralimetinib 0.041 | [10] 0.019 | [11] 0.015 | [12] -0.048 | [13] -0.037 | [14] -0.01 | [15] 0.036 | [16] 0.01

RABEPK (UniProt Q7Z6M1)
Sequence of UniProt Q7Z6M1 (Q7Z6M1 whole entry, looked up): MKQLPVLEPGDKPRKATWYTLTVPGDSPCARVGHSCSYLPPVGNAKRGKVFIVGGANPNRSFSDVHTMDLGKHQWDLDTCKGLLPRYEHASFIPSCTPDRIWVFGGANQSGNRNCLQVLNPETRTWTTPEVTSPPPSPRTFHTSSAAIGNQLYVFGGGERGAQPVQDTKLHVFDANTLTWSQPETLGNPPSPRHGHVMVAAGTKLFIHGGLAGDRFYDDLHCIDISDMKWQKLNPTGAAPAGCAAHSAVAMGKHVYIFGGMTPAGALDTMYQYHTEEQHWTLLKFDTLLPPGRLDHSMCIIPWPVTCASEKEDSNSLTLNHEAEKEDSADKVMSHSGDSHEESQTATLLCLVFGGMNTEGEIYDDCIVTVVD
inactive: erlotinib -0.01 | [1] 0.014 | [2] 0.012 | [3] 0.004 | [4] 0.032 | [5] 0.007 | [6] -0.024 | [7] -0.03 | [8] -0.032 | IRAK-1-4 Inhibitor I 0.014 | ibrutinib 0 | [9] -0.002 | ralimetinib 0.01 | [10] -0.006 | [11] 0.018 | [12] -0.009 | [13] -0.007 | [14] 0.008 | [15] 0.001 | [16] 0

RBM23 isoform 2 (UniProt Q86U06)
Sequence of UniProt Q86U06 (Q86U06 whole entry, looked up): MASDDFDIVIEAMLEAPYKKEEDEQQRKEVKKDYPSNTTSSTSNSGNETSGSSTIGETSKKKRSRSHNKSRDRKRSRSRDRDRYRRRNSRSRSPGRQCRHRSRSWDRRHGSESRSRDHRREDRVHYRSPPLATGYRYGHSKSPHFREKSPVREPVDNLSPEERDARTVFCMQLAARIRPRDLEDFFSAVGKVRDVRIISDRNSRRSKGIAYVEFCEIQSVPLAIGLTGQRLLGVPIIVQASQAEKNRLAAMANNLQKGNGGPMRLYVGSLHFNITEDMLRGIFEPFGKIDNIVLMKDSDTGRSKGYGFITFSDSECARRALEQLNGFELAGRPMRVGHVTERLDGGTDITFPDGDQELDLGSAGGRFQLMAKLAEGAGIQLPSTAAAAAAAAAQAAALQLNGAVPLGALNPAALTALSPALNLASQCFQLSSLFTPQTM
inactive: erlotinib -0.056 | [1] 0.007 | [2] 0.012 | [3] -0.106 | [4] 0.148 | [5] -0.052 | [6] 0.001 | [7] -0.175 | [8] 0.091 | IRAK-1-4 Inhibitor I -0.004 | ibrutinib -0.125 | [9] -0.014 | ralimetinib 0.041 | [10] -0.096 | [11] 0.081 | [12] 0.151 | [13] -0.122 | [14] 0.112 | [15] -0.022 | [16] 0.05

RIOK2 (UniProt Q9BVS4)
Sequence of UniProt Q9BVS4 (Q9BVS4 whole entry, looked up): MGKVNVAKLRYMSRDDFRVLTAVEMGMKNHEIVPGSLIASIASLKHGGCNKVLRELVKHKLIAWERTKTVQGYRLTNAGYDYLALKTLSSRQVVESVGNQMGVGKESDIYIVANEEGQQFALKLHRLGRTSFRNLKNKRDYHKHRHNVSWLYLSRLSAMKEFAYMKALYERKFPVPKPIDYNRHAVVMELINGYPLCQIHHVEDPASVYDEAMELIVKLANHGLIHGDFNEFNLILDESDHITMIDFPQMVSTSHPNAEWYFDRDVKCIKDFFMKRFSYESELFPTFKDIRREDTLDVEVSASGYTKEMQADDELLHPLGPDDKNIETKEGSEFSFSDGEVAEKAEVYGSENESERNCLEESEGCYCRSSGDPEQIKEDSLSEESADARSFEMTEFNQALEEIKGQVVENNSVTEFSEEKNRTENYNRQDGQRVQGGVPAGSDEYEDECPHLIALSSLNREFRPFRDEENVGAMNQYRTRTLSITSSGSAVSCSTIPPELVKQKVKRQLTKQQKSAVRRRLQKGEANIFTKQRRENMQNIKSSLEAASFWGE
active: [6] 0.395 | [9] 0.512
inactive: erlotinib -0.018 | [1] -0.045 | [2] -0.015 | [3] 0.07 | [4] 0.038 | [5] 0.029 | [7] -0.01 | [8] -0.019 | IRAK-1-4 Inhibitor I -0.005 | ibrutinib -0.012 | ralimetinib 0.026 | [10] -0.014 | [11] -0.021 | [12] -0.018 | [13] -0.011 | [14] -0.016 | [15] 0.013 | [16] 0.052

S100A11 (UniProt P31949)
Sequence of UniProt P31949 (P31949 whole entry, looked up): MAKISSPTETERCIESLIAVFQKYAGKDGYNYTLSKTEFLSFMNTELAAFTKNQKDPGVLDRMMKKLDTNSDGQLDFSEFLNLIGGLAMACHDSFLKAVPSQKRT
inactive: erlotinib 0.02 | [1] 0.034 | [2] 0.02 | [3] -0.008 | [4] -0.028 | [5] -0.009 | [6] -0.055 | [7] 0.071 | [8] 0.074 | IRAK-1-4 Inhibitor I -0.025 | ibrutinib -0.011 | [9] -0.049 | ralimetinib -0.009 | [10] -0.017 | [11] -0.02 | [12] -0.024 | [13] 0.003 | [14] 0.058 | [15] 0.028 | [16] 0.037

RALA (UniProt P11233)
Sequence of UniProt P11233 (P11233 whole entry, looked up): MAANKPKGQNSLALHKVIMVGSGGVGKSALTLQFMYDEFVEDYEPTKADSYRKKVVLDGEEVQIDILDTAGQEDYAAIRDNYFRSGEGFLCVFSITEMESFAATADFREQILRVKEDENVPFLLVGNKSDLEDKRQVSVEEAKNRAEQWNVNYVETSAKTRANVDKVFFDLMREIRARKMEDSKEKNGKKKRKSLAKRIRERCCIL
inactive: erlotinib 0.007 | [1] -0.146 | [2] -0.035 | [3] -0.04 | [4] 0.031 | [5] -0.012 | [6] 0.003 | [7] -0.016 | [8] 0.002 | IRAK-1-4 Inhibitor I 0.04 | ibrutinib 0.009 | [9] -0.01 | ralimetinib 0.006 | [10] -0.05 | [11] 0.034 | [12] -0.002 | [13] -0.001 | [14] 0.057 | [15] -0.048 | [16] -0.023

RBM22 (UniProt Q9NW64)
inactive: erlotinib 0.028 | [1] -0.005 | [2] 0.025 | [3] -0.07 | [4] 0.013 | [5] -0.034 | [6] -0.021 | [7] -0.02 | [8] 0.009 | IRAK-1-4 Inhibitor I 0.018 | ibrutinib 0.01 | [9] -0.007 | ralimetinib -0.03 | [10] -0.044 | [11] -0.033 | [12] 0.009 | [13] -0.014 | [14] 0.043 | [15] -0.01 | [16] -0.006

RBSN (UniProt Q9H1K0)
Sequence of UniProt Q9H1K0 (Q9H1K0 whole entry, looked up): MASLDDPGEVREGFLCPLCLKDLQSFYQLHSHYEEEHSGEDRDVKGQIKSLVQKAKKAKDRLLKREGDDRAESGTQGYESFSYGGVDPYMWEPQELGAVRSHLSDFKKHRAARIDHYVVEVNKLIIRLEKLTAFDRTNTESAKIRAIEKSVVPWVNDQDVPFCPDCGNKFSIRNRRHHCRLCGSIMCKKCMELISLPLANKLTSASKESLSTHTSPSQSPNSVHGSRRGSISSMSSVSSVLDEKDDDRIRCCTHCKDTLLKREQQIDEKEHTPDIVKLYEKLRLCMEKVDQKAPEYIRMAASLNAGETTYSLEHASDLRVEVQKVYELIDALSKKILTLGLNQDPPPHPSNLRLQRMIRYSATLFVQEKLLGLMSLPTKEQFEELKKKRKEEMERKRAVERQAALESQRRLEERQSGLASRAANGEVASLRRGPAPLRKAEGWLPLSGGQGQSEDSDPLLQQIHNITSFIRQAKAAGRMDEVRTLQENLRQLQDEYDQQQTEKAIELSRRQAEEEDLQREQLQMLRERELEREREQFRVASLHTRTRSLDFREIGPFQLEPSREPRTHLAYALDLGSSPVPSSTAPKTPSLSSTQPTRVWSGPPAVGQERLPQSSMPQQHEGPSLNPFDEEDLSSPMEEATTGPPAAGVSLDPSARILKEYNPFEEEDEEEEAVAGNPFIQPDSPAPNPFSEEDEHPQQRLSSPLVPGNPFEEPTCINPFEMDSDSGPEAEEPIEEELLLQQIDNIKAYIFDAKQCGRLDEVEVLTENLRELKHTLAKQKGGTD
inactive: erlotinib -0.067 | [1] -0.215 | [2] 0.004 | [3] -0.014 | [4] -0.004 | [5] 0.005 | [6] 0.043 | [7] 0.015 | [8] 0.063 | IRAK-1-4 Inhibitor I 0.025 | ibrutinib 0.018 | [9] 0.043 | ralimetinib -0.014 | [10] -0.007 | [11] 0.043 | [12] 0.025 | [13] -0.032 | [14] 0.044 | [15] 0.003 | [16] 0.035

RPL28 (UniProt P46779)
inactive: erlotinib -0.012 | [1] -0.104 | [2] 0.006 | [3] -0.009 | [4] -0.037 | [5] 0.019 | [6] 0.016 | [7] -0.003 | [8] 0 | IRAK-1-4 Inhibitor I -0.02 | ibrutinib -0.026 | [9] -0.011 | ralimetinib -0.003 | [10] -0.005 | [11] 0.006 | [12] -0.038 | [13] -0.066 | [14] -0.021 | [15] 0.012 | [16] 0.026

RAB1B (UniProt Q9H0U4)
Sequence of UniProt Q9H0U4 (Q9H0U4 whole entry, looked up): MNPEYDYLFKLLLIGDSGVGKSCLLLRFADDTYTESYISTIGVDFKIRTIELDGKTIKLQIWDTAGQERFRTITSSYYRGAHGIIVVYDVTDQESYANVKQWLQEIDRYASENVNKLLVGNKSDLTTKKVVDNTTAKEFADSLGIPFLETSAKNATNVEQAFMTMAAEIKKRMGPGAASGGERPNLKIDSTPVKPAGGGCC
inactive: erlotinib -0.009 | [1] -0.005 | [2] 0.011 | [3] 0.019 | [4] -0.002 | [5] 0.005 | [6] -0.008 | [7] 0.014 | [8] 0.003 | IRAK-1-4 Inhibitor I 0.055 | ibrutinib -0.011 | [9] -0.01 | ralimetinib -0.014 | [10] -0.012 | [11] -0.006 | [12] 0.02 | [13] -0.014 | [14] -0.036 | [15] -0.011 | [16] -0.006

SEC13 isoform 3 (UniProt P55735)
Sequence of UniProt P55735 (P55735 whole entry, looked up): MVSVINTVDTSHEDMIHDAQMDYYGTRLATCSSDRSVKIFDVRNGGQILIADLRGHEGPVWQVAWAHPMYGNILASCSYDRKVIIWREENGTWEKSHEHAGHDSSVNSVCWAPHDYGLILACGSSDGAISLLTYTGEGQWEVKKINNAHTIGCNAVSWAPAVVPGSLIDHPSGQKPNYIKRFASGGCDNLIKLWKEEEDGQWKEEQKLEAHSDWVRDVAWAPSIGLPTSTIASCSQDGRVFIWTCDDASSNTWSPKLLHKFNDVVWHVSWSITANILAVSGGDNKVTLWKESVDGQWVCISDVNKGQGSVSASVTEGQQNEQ
inactive: erlotinib 0.032 | [1] 0.02 | [2] 0.009 | [3] -0.019 | [4] 0 | [5] -0.001 | [6] -0.033 | [7] -0.019 | [8] 0.006 | IRAK-1-4 Inhibitor I -0.028 | ibrutinib -0.084 | [9] -0.025 | ralimetinib 0.024 | [10] -0.01 | [11] -0.015 | [12] -0.005 | [13] 0.034 | [14] -0.032 | [15] 0.031 | [16] -0.014

RPTOR (UniProt Q8N122)
Sequence of UniProt Q8N122 (Q8N122 whole entry, looked up): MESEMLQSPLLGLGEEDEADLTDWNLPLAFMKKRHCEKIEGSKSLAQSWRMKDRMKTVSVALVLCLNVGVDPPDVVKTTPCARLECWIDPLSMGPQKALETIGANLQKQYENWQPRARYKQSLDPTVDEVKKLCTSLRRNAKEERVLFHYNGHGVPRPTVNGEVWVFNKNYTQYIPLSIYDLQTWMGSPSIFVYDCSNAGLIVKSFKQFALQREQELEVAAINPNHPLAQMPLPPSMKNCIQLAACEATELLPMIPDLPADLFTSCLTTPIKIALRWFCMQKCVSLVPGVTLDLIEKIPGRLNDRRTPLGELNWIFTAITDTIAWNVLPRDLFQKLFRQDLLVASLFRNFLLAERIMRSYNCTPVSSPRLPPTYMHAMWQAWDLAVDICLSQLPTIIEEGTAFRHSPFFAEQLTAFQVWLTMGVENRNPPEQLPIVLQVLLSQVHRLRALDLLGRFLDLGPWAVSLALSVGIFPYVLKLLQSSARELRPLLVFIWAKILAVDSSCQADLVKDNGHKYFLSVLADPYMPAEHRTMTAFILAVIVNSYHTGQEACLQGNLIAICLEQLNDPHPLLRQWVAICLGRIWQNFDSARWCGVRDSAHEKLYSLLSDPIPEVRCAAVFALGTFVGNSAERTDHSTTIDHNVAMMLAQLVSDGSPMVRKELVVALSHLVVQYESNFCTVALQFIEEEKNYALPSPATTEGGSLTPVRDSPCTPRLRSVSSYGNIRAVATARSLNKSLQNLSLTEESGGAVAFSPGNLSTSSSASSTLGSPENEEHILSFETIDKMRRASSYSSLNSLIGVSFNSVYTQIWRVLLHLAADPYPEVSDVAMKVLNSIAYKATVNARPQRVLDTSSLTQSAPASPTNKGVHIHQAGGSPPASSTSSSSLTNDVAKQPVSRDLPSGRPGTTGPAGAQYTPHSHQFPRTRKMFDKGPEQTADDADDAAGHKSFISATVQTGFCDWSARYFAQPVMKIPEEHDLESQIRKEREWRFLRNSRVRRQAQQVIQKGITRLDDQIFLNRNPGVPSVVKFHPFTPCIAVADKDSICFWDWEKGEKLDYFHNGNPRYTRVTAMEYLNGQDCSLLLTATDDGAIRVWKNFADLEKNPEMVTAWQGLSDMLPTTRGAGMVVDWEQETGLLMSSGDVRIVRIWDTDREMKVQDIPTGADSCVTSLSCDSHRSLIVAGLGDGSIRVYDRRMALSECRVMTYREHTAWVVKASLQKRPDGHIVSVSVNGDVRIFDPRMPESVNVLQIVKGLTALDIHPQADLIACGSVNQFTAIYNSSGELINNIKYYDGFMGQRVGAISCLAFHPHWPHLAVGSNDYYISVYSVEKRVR
inactive: erlotinib 0.032 | [1] 0.002 | [2] 0.062 | [3] 0.013 | [4] 0.017 | [5] -0.002 | [6] -0.002 | [7] -0.036 | [8] -0.015 | IRAK-1-4 Inhibitor I 0.003 | ibrutinib -0.042 | [9] 0.008 | ralimetinib -0.001 | [10] -0.045 | [11] -0.012 | [12] 0.005 | [13] -0.039 | [14] 0.005 | [15] 0.038 | [16] 0.01
